Experiment [1] is described as follows: optical density shifts of acrAB sulA E. coli – strain DRC41, OD650, 48 h, E. coli filamentation inducer project, primary screen (AID 1152).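 Also: E. coli MC1000 strain DRC41 lacking acrAB efflux pump and sulA.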 The note with it: higher = more signal, called active from +8 up or from −8 down.
Experiment [2] can be described thus: probe aLefty1 binding on compound microarray – biochemical, small-molecule microarray, 635/667 nm fluorescence, primary screen (AID 1153).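 Also: score merges spot fluorescence with signal-to-noise ratio from the scanned slide images.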 Particulars: higher = more signal.
Experiment [3] can be described thus: plasmodial surface anion channel blockers, osmotic lysis – cell-based, P. falciparum Indochina, OD700, 1 h, primary screen (AID 1154). The note with it: P. falciparum Indochina infected RBC osmotic lysis, higher = more signal, called active from +8 up or from −8 down.
A short description of experiment [4]: plasmodial surface anion channel blockers, osmotic lysis – cell-based, P. falciparum Indochina, OD700, 2 h, primary screen (AID 1155).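 Also: lysis reports solute entry through the parasite surface anion channel PSAC.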 The note with it: P. falciparum Indochina infected erythrocytes, higher = more signal, called active from +8 up or from −8 down.
The nature of experiment [5]: changes in parasitized red cell lysis, either direction – P. falciparum Indochina, OD700, 3 h, PSAC antagonist project, primary screen (AID 1156). The note with it: P. falciparum-infected erythrocytes, osmotic lysis, higher = more signal, called active from +8 up or from −8 down.
Experiment [6] can be described thus: plasmodial surface anion channel blockers, osmotic lysis – cell-based, P. falciparum Indochina, OD700, 18 h, primary screen (AID 1157). The note with it: P. falciparum Indochina infected erythrocytes, osmotic lysis OD700, 18 h; higher = more signal, called active from +8 up or from −8 down.
A short description of experiment [7]: S6 kinase pathway phospho-S6 level changes – cell-based, A549, cytoblot, luminescence, serum-stimulated, primary screen (AID 1158).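 Also: serum-stimulated A549 lung adenocarcinoma cells; signal is phosphorylated S6 detected by cytoblot immunostaining with HRP secondary.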 The note with it: 5 h, higher = more signal.
For experiment [8], the target named is NADPH oxidase 2 (Homo sapiens) (UniProt P04839). Description: compounds shifting NOX2 Amplex Red fluorescence – cell-based, HEK293-NOX2, PMA-stimulated, NOX inhibitor project, primary screen (AID 1159). Also: test concentration not given here. Particulars: 45 min, higher = more signal, called active from +8 up or from −8 down.
Chain of NADPH oxidase 2 (Homo sapiens) (P04839 whole entry, looked up): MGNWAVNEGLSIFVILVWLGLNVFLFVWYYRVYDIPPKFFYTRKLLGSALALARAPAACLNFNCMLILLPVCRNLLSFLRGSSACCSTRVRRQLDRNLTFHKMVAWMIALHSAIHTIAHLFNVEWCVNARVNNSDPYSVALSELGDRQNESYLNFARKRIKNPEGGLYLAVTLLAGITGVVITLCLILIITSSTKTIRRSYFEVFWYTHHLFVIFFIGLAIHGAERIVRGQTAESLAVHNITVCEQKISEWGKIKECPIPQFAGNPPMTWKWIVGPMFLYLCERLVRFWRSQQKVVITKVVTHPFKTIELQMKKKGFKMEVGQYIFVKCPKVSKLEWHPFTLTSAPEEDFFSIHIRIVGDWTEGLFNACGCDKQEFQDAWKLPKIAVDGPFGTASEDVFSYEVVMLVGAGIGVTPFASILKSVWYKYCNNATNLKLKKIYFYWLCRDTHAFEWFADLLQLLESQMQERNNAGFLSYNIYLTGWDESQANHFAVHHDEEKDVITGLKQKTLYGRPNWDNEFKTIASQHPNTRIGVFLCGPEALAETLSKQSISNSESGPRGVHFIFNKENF
Experiment [9] deals with NADPH oxidase 4 (Homo sapiens) (UniProt Q9NPH5). Description: compounds shifting NOX4 Amplex Red fluorescence – cell-based, HEK293-NOX4, tetracycline-induced, NOX inhibitor project, primary screen (AID 1160). Particulars: HEK293-NOX4, Amplex Red H2O2 fluorescence, 45 min; higher = more signal, called active from +8 up or from −8 down.
Chain of NADPH oxidase 4 (Homo sapiens) (Q9NPH5 whole entry, looked up): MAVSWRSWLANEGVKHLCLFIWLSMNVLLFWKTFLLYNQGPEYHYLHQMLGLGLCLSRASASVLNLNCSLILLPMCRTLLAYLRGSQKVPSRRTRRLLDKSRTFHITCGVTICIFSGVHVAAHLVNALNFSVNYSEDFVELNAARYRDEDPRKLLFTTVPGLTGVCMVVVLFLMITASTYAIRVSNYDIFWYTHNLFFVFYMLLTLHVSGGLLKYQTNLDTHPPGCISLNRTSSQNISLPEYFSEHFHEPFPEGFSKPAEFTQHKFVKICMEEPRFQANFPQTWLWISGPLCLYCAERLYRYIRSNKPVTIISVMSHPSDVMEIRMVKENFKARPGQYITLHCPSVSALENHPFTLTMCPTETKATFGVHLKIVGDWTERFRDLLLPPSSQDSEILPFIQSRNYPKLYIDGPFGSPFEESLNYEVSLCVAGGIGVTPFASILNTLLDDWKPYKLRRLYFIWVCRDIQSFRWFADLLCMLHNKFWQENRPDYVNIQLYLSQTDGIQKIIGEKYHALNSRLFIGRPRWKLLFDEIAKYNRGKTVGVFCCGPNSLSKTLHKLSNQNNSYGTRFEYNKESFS
Experiment [10] deals with NADPH oxidase 5 (Homo sapiens) (UniProt Q96PH1). Description: compounds shifting NOX5 Amplex Red fluorescence – cell-based, HEK293-NOX5, NOX inhibitor project, primary screen (AID 1161). Particulars: HEK293-NOX5, ionomycin, 45 min, higher = more signal.
Chain of NADPH oxidase 5 (Homo sapiens) (Q96PH1 whole entry, looked up): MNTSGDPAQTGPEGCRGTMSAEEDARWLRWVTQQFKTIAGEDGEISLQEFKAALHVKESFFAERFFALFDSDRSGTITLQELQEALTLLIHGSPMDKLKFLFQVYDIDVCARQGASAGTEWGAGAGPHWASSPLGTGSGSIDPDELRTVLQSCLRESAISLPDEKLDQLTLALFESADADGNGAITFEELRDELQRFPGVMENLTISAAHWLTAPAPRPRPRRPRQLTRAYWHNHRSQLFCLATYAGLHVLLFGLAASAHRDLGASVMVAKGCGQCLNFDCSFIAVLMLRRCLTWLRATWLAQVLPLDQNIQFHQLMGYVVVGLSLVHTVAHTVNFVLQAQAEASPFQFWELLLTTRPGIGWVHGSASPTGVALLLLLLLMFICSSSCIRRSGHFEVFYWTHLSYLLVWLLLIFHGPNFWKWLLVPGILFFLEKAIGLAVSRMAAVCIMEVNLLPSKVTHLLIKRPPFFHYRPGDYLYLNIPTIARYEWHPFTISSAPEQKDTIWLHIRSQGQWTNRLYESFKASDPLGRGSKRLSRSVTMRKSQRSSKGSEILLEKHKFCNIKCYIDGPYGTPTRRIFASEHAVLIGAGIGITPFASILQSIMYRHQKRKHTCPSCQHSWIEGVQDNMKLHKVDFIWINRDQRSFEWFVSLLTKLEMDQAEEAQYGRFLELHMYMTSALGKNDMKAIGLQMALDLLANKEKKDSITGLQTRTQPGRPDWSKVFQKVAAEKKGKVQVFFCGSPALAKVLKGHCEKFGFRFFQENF

Activity calls are given as the source filed them.

As to `COC(=O)[C@@]1(Cc2ccc(F)cc2)[C@@H]2[C@@H](CC(=O)[C@H]2CC(=O)C(=O)N(C)C)CN1C(=O)c1ccccc1`, the z-score is -1.78 (inactive) in experiment [1]; 2.32 (inactive) in experiment [3]; 0.723 (inactive) in [4]; 0.806 (inactive) in experiment [5]; 0.961 (inactive) in experiment [6]; -0.761 in experiment [7]. For the same molecule, the z-score in experiment [8] is 0.366 (inactive); in experiment [9], -0.21 (inactive); in experiment [10] it was 0.256. In addition, the composite z-score in experiment [2] was 0.334.
Take `C=CC[C@@]1(C(=O)N(C)C)N=C(c2ccc(OCCCO)cc2)O[C@@H]1c1ccccc1N=[N+]=[N-]`: the z-score in experiment [1] is 0.722 (inactive); in experiment [3], 33 (active); in experiment [4], 28.9 (active); in [5], 3.29 (inactive); in experiment [6] it was 8.39 (active); in experiment [7] it was -0.195. The z-score in [8] was -1.12 (inactive); in experiment [9], 0.475 (inactive); in experiment [10] it was 0.446. The molecule also returned a composite z-score in experiment [2] of 0.57.
As for `COC(=O)[C@@]1(Cc2ccccc2)[C@H]2c3cc(C(=O)N4CCCC4)n(Cc4cccc5ccccc45)c3C[C@H]2CN1C(=O)c1ccccc1`, the z-score in [1] is -1.22 (inactive); in experiment [3], 6.74 (inactive); in [4], 1.43 (inactive); in experiment [5], 1.27 (inactive); in experiment [6], 1.3 (inactive); in experiment [7] it was -0.503. Further, the z-score in experiment [8] was 0.586 (inactive); in experiment [9], -0.237 (inactive); in [10] it was 1.05. In experiment [2], this molecule registered a composite z-score of 1.71.
For the molecule `COC(=O)[C@@]1(Cc2ccc(OC)cc2)[C@H]2c3cc(C(=O)N(C)C)n(CCN4CNCC4=O)c3C[C@H]2CN1C(=O)c1ccccc1`, the z-score in experiment [1] is -1.1 (inactive); in [3], 0.143 (inactive); in experiment [4] it was -0.954 (inactive); in experiment [5], -0.163 (inactive); in experiment [6], -2.05 (inactive); in experiment [7], 0.963. The z-score in experiment [8] is 0.821 (inactive); in experiment [9] it was 2.29 (inactive); in [10] it was 0.453. Further, in [2], the composite z-score came out at 0.249.
As for `Cc1ccc(S[C@]2(C(=O)NC3CC3)CC(=O)N(C3Cc4ccccc4C3)[C@@H]2c2ccc(CO)cc2)cc1`, the z-score in experiment [1] was 2.26 (inactive); in experiment [3], 0.924 (inactive); in experiment [4] it was -0.578 (inactive); in experiment [5], -0.758 (inactive); in [6] it was -0.876 (inactive); in [7], 0.827. The z-score in experiment [8] was -0.655 (inactive); in [9], 0.585 (inactive); in experiment [10], 0.205. The same molecule gave a composite z-score in experiment [2] of 0.0962.
For the molecule `C=CCOC(=O)[C@@H]1[C@H]2C(=O)O[C@H](c3ccccc3)[C@H](c3ccccc3)N2[C@H](c2ccc(OCCOC(=O)[C@@H]3C[C@@H]4C(=O)N5CCC[C@H]5C(=O)N4[C@@H]3c3ccc(O)cc3)cc2)[C@@]12C(=O)Nc1ccc(I)cc12`, the z-score was 2.52 (inactive) in experiment [1]; 2.19 (inactive) in [3]; 0.727 (inactive) in [4]; 2.43 (inactive) in [5]; -1.31 (inactive) in experiment [6]; 3.17 in [7]. Further, the results for the z-score in [8], in experiment [9] and in experiment [10] were 1.32 (inactive), 0.808 (inactive) and 1.69, respectively. Besides, the composite z-score in [2] was found to be 0.365.
Regarding `CC1CC/C=C\[C@H]2OC34C=CCN(Cn5nnc6ccccc65)C(=O)[C@H]3N(C(CO)C(C)C)C(=O)[C@@H]4C2C(=O)O1` (stereo not given in full), the z-score was 0.532 (inactive) in experiment [1]; 2.43 (inactive) in [3]; 0.0805 (inactive) in [4]; 0.752 (inactive) in experiment [5]; 0.527 (inactive) in [6]; -0.174 in [7]. Moreover, the z-score was 1.09 (inactive) in experiment [8], 0.134 (inactive) in experiment [9] and 2.22 in [10]. This molecule showed a composite z-score in experiment [2] of 0.0956.
With `COc1ccc(CCNC(=O)[C@@]2(C)c3ccccc3C(=O)N(Cc3cc(F)cc(C(F)(F)F)c3)[C@H]2c2ccc(CO)cc2)cc1`, the z-score in experiment [1] is 0.753 (inactive); in experiment [3] it was 8.08 (active); in experiment [4], 0.906 (inactive); in experiment [5], 1.24 (inactive); in experiment [6], 0.526 (inactive); in experiment [7] it was 0.0269. Further, the z-score was -1.38 (inactive) in [8], -1.28 (inactive) in [9] and -1.5 in experiment [10]. The molecule further came in with a composite z-score in experiment [2] of -0.045.
On to `[N-]=[N+]=NCc1ccccc1[C@@H]1OC(c2ccc(OCCCO)cc2)=N[C@]1(Cc1ccccc1N=[N+]=[N-])C(=O)N1CCOCC1`, for which the z-score is -0.66 (inactive) in experiment [1]; 16.9 (active) in experiment [3]; 3.7 (inactive) in experiment [4]; 1.17 (inactive) in [5]; 1.01 (inactive) in experiment [6]; 0.37 in experiment [7]. For the same molecule, the z-score was -1.31 (inactive) in [8], 1.23 (inactive) in experiment [9] and 1.4 in experiment [10]. In [2], this molecule registered a composite z-score of 0.628.
Turning to `CCOC(=O)C[C@H]1[C@H](OC(=O)c2cc3ccccc3oc2=O)[C@@H](NC(=O)Cc2ccc(OC)cc2)c2cc(OCCCO)ccc2N1C(=O)c1ccccc1`, the z-score in experiment [1] is 0.386 (inactive); in experiment [3], 0.743 (inactive); in experiment [4] it was -1.44 (inactive); in experiment [5], 0.776 (inactive); in [6], -2.76 (inactive); in experiment [7], 1.03. In addition, the z-score in experiment [8] was -0.569 (inactive); in experiment [9] it was -0.523 (inactive); in experiment [10], -0.286. Further, in [2], the composite z-score turned out to be 0.0942.
As to `COCCCNC(=O)[C@@]1(Cc2ccccc2N=[N+]=[N-])N=C(c2ccc(OCCCO)cc2)O[C@H]1c1ccccc1N=[N+]=[N-]`, the z-score was -0.439 (inactive) in experiment [1]; 28.8 (active) in experiment [3]; 25.2 (active) in experiment [4]; 2.41 (inactive) in experiment [5]; 5.91 (inactive) in experiment [6]; 0.621 in [7]. In addition, the z-score in experiment [8] is -2.05 (inactive); in [9], 0.518 (inactive); in experiment [10], -2.22. Besides, the composite z-score in [2] worked out at 0.302.
Consider `CCN(CC)c1ccc(N2CC=CC34O[C@@H]5/C=C\CCC(C)OC(=O)C5[C@H]3C(=O)N(C(CO)C(C)C)[C@@H]4C2=O)cc1` (stereo not given in full), for which the z-score in experiment [1] was 0.295 (inactive); in experiment [3] it was 1.82 (inactive); in experiment [4], 0.585 (inactive); in [5], 0.975 (inactive); in [6] it was 0.674 (inactive); in experiment [7] it was -0.232. The z-score in experiment [8] is 0.398 (inactive); in experiment [9], -0.502 (inactive); in [10] it was 0.855. Besides, the composite z-score in [2] was 0.2.

Source of the values: PubChem BioAssay.
